These results are taken from PubChem BioAssay (NCI).

About 79,000 compounds went through this panel and 15% of them were active in at least one assay; those are over-represented in the sample as a whole. Unmarked numbers belong to inactive results. Calls of active or inactive are those of the source. Cut-off read from the data, not from the text of the source: active = growth inhibition above about 70%; inactive = the rest.

A short description of assay [1]: NCI Yeast Anticancer Drug Screen. Data for the rad50 strain (AID 155).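 Note: 0% = growth of vehicle-only cultures of the same strain.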 The note with it: S. cerevisiae rad50 strain growth inhibition, active compounds read high. A digest of the protocol: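 Readout: growth inhibition relative to vehicle-treated cultures. Compound exposure was carried out in a genetically defined yeast strain deficient in DNA damage repair.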
Assay [2] in a line: NCI Yeast Anticancer Drug Screen. Data for the mec2-1 strain (AID 157). The note with it: S. cerevisiae mec2-1 strain, active compounds read high. A digest of the protocol:
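Mutant yeast (mec2-1) grown with compound; growth inhibition relative to vehicle control reported.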

The nature of assay [3]: NCI Yeast Anticancer Drug Screen. Data for the sgs1 mgt1 strain (AID 161).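 Note: 0% = growth of cultures given vehicle only.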 The note with it: S. cerevisiae sgs1 mgt1 strain, active compounds read high. A digest of the protocol:
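Compounds are added to genetically altered yeast, and growth is compared with cultures given vehicle alone to give percent inhibition.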

Assay [4] is described as follows: NCI Yeast Anticancer Drug Screen. Data for the cln2 rad14 strain (AID 165).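 Note: 0% = growth equal to vehicle treated cultures.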 The note with it: S. cerevisiae cln2 rad14 strain, active compounds read high. A digest of the protocol:
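Readout is yeast growth inhibition versus vehicle-treated controls, using a strain with cln2 and rad14 alterations exposed to compound.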

The nature of assay [5]: NCI Yeast Anticancer Drug Screen. Data for the bub3 strain (AID 167). The note with it: S. cerevisiae bub3 mutant strain, active compounds read high. A digest of the protocol: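 Readout: yeast growth inhibition, expressed relative to vehicle-only wells. The test organism is a mutant strain from a panel with lesions in DNA repair or checkpoint genes.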
Assay [6] is described as follows: NCI Yeast Anticancer Drug Screen. Data for the mlh1 rad18 strain (AID 175). The note with it: S. cerevisiae mlh1 rad18 strain growth inhibition, active compounds read high. A digest of the protocol:
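Genetically defined yeast (DNA repair-deficient) exposed to compounds; growth inhibition determined relative to vehicle.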

The mark [7] stands for this setting: at 5.0 µM (retest, dose inferred, filed as 0.5).
[8] abbreviates: at 50.0 µM (retest, dose inferred, filed as 5.0).

For the compound `c1ccc2c(c1)[nH]c1c[n+]3c(c[n+]12)[nH]c1ccccc13`, the growth inhibition in assay [1] (setting [7]) is 7%; in assay [1] (setting [8]), 53%; in assay [1] (at 50.0 µM) it was 71.6% (active); in assay [2] (setting [7]) it was 8%; in assay [2] (setting [8]) it was 47%; in assay [2] (at 50.0 µM) it was 5.45%. For the same compound, the growth inhibition was 10% in assay [3] (setting [7]); 67% in assay [3] (setting [8]); 58.9% in assay [3] (at 50.0 µM); -7% in assay [4] (setting [7]); 29% in assay [4] (setting [8]); 45.2% in assay [4] (at 50.0 µM). Moreover, the growth inhibition in assay [5] (setting [7]) is -8%; in assay [5] (setting [8]), 50%; in assay [5] (at 50.0 µM), 6%; in assay [6] (setting [7]), 4%; in assay [6] (setting [8]), 84% (active); in assay [6] (at 50.0 µM) it was 80% (active).
For `O=C1C=CC(=O)C(c2ccccc2)=C1`, the growth inhibition in assay [1] (setting [7]) is 12%; in assay [1] (setting [8]), 99% (active); in assay [1] (at 50.0 µM), 99.5% (active); in assay [2] (setting [7]), 24%; in assay [2] (setting [8]), 99% (active); in assay [2] (at 50.0 µM), 99.5% (active). Moreover, the growth inhibition in assay [3] (setting [7]) was 18%; in assay [3] (setting [8]), 99% (active); in assay [3] (at 50.0 µM), 99.5% (active); in assay [4] (setting [7]) it was 16%; in assay [4] (setting [8]) it was 99% (active); in assay [4] (at 50.0 µM) it was 98.8% (active). Moreover, the growth inhibition is 3% in assay [5] (setting [7]); 99% (active) in assay [5] (setting [8]); 99.5% (active) in assay [5] (at 50.0 µM); 18% in assay [6] (setting [7]); 99% (active) in assay [6] (setting [8]); 99.2% (active) in assay [6] (at 50.0 µM).
As for `CCO/C=C1\C(=O)C=C(C)CC1c1ccc(OC)c(OC)c1OC` (stereo not drawn), the growth inhibition was 3% in assay [1] (setting [7]); 84% (active) in assay [1] (setting [8]); 53.1% in assay [1] (at 50.0 µM); 4% in assay [2] (setting [7]); 81% (active) in assay [2] (setting [8]); 38% in assay [2] (at 50.0 µM). In addition, the growth inhibition in assay [3] (setting [7]) is 7%; in assay [3] (setting [8]), 86% (active); in assay [3] (at 50.0 µM) it was 47.6%; in assay [4] (setting [7]) it was -5%; in assay [4] (setting [8]), 55%; in assay [4] (at 50.0 µM), 16.6%. Moreover, the growth inhibition in assay [5] (setting [7]) was -8%; in assay [5] (setting [8]) it was 80% (active); in assay [5] (at 50.0 µM) it was 41.7%; in assay [6] (setting [7]) it was 4%; in assay [6] (setting [8]), 88% (active); in assay [6] (at 50.0 µM), 86.7% (active).
Regarding `C/C(=N/O)c1cccc(C(F)(F)F)c1`, the growth inhibition is -150% in assay [1] (setting [7]); -146% in assay [1] (setting [8]); 7.15% in assay [1] (at 50.0 µM); -50% in assay [2] (setting [7]); -58% in assay [2] (setting [8]); 14.3% in assay [2] (at 50.0 µM). For the same compound, the growth inhibition in assay [3] (setting [7]) is -64%; in assay [3] (setting [8]), -63%; in assay [3] (at 50.0 µM), -6.55%; in assay [4] (setting [7]), -63%; in assay [4] (setting [8]), -84%; in assay [4] (at 50.0 µM), 35.6%. The growth inhibition in assay [5] (setting [7]) is -66%; in assay [5] (setting [8]) it was -92%; in assay [5] (at 50.0 µM) it was 34.6%; in assay [6] (setting [7]), -128%; in assay [6] (setting [8]), -127%; in assay [6] (at 50.0 µM) it was 19.2%.
Regarding `OC1CN(C2CCCCC2)CC1C1(O)CCN(C2CCCCC2)C1` (stereo not drawn), the growth inhibition is 0% in assay [1] (setting [7]); 6% in assay [1] (setting [8]); 20.1% in assay [1] (at 50.0 µM); 1% in assay [2] (setting [7]); 5% in assay [2] (setting [8]); -2.75% in assay [2] (at 50.0 µM). Also, the growth inhibition is 0% in assay [3] (setting [7]); 11% in assay [3] (setting [8]); 12.8% in assay [3] (at 50.0 µM); 4% in assay [4] (setting [7]); 10% in assay [4] (setting [8]); 65.7% in assay [4] (at 50.0 µM). The growth inhibition is 1% in assay [5] (setting [7]); 15% in assay [5] (setting [8]); -5.85% in assay [5] (at 50.0 µM); 3% in assay [6] (setting [7]); 10% in assay [6] (setting [8]); 20.2% in assay [6] (at 50.0 µM).
As to `CC(C)OC(=O)CCCCCC1CCCCC1`, the growth inhibition was 6% in assay [1] (setting [7]); 9% in assay [1] (setting [8]); 0.95% in assay [1] (at 50.0 µM); -2% in assay [2] (setting [7]); 2% in assay [2] (setting [8]); 13.5% in assay [2] (at 50.0 µM). Further, the growth inhibition was 3% in assay [3] (setting [7]); 11% in assay [3] (setting [8]); 1.4% in assay [3] (at 50.0 µM); 10% in assay [4] (setting [7]); 6% in assay [4] (setting [8]); 31.7% in assay [4] (at 50.0 µM). Further, the growth inhibition is 8% in assay [5] (setting [7]); 3% in assay [5] (setting [8]); -0.25% in assay [5] (at 50.0 µM); 4% in assay [6] (setting [7]); 7% in assay [6] (setting [8]); 8.8% in assay [6] (at 50.0 µM).
